The source made the active and inactive calls. The calls were made as follows: active = hit-call score of the fitted dose curve at least 0.9, where 1 is the maximum; inactive = score below 0.9.
What was measured:
[1] = BSK_3C_SRB: Viability Assessment in the BioMAP Diversity Plus: 3C Assay (AID 2283023); settings: primary human endothelial cells (HUVEC);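 also: fitted both ways against DMSO so a hit may be signal rise or drop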
Outline: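 Absorbance at 560 nm of sulforhodamine B-stained (0.1%) total protein served as a cytotoxicity readout in human umbilical vein endothelial cells, 24 h after chemical treatment. Signal was fitted bidirectionally relative to DMSO.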

[2] = read-out: Matrix Metallopeptidase 1 (MMP1), MMP1 (gene 4312); experiment: BSK_BE3C_MMP1: BioMAP Diversity Plus: BE3C Assay for Matrix Metallopeptidase 1 (MMP1) Biomarker Activity (AID 2283024); settings: primary human bronchial epithelial cells; actives raise or lower the signal
Outline: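 Human bronchial epithelial cells (BE3C system) exposed to compound for 24 h; MMP1 then quantified by ELISA. Activity was fitted in both directions relative to DMSO.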

[3] = BSK_3C_Vis: BioMAP Diversity Plus: 3C Assay for Morphology Visualization (AID 2283025); settings: primary human endothelial cells (HUVEC);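 also: fitted both ways so gain or loss versus DMSO counts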;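 as to AC50: light microscopy image of cell morphology used as background control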
Outline: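 Chemicals were added to primary human umbilical vein endothelium, cells were incubated 24 h, and morphology was then visualized by light microscopy. Gain or loss of signal was fitted bidirectionally relative to DMSO.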

[4] = read-out: Pselectin, SELP (gene 6403); experiment: BSK_4H_Pselectin: BioMAP Diversity Plus: 4H Assay for Pselectin Biomarker Activity (AID 2283026); settings: primary human endothelial cells (HUVEC); actives raise or lower the signal
Outline: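 ELISA read-out of P-selectin on human umbilical vein endothelium after 24 h of dosing. Values derive from bidirectional fitting relative to DMSO. Parallel SRB protein staining flagged overt cytotoxicity.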

[5] = BSK_4H_SRB: Viability Assessment in the BioMAP Diversity Plus: 4H Assay (AID 2283027); settings: primary human endothelial cells (HUVEC);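 also: cells exposed to compound for 24 h before staining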;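 as to AC50: curves fitted both ways versus DMSO so AC50 may be loss or gain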
Outline: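 Absorbance at 560 nm of SRB-stained total protein served as the viability read-out in confluent primary human umbilical vein endothelium 24 h after chemical treatment. Curves were fitted bidirectionally against DMSO as negative control.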

[6] = BSK_BE3C_SRB: Viability Assessment in the BioMAP Diversity Plus: BE3C Assay (AID 2283028); settings: primary human bronchial epithelial cells;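 as to AC50: fitted both ways so AC50 may mark signal gain or loss versus DMSO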
Outline: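 Cells (human bronchial epithelial, primary) are treated with chemicals, and after 24 h the parallel cultures are fixed in 10% TCA. These are then stained with 0.1% SRB and read at 560 nm. Gain or loss of signal is fitted relative to DMSO.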

[7] = read-out: Thrombomodulin, THBD (gene 7056); experiment: BSK_3C_Thrombomodulin: BioMAP Diversity Plus: 3C Assay for Thrombomodulin Biomarker Activity (AID 2283029); settings: primary human endothelial cells (HUVEC); actives raise or lower the signal
Outline: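 Read-out is ELISA of thrombomodulin on human umbilical vein endothelium 24 h after chemical dosing. Gain or loss of signal is scored relative to DMSO. Overt cytotoxicity is checked in parallel cultures by sulforhodamine B staining.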

[8] = read-out: Vascular endothelial growth factor receptor 2 (Homo sapiens) (UniProt P35968); experiment: BSK_4H_VEGFRII: BioMAP Diversity Plus: 4H Assay for Vascular endothelial growth factor receptor 2 (VEGFR2) Biomarker Activity (AID 2283031); settings: primary human endothelial cells (HUVEC); actives raise or lower the signal;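 as to AC50: cell-surface VEGFR2 protein level quantified by ELISA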
Outline: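 ELISA read-out of VEGFRII in primary human umbilical vein endothelium, taken 24 h after chemical treatment. Responses are expressed relative to DMSO, with bidirectional fitting.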

[9] = read-out: Human Leukocyte Antigen - DR isotype (HLADR), HLA-DRA (gene 3122); experiment: BSK_BE3C_HLADR: BioMAP Diversity Plus: BE3C Assay for Human Leukocyte Antigen - DR isotype (HLADR) Biomarker Activity (AID 2283032); settings: primary human bronchial epithelial cells; actives raise or lower the signal
Outline: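 ELISA read-out of HLA-DR on human lung bronchial epithelial primary cells, measured 24 h post-dosing. Both increases and decreases were scored relative to DMSO vehicle.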

[10] = read-out: Vascular cell adhesion molecule 1 (VCAM1), VCAM1 (gene 7412); experiment: BSK_4H_VCAM1: BioMAP Diversity Plus: 4H Assay for Vascular cell adhesion molecule 1 (VCAM1) Biomarker Activity (AID 2283033); settings: primary human endothelial cells (HUVEC); actives raise or lower the signal
Outline: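 ELISA read-out of VCAM-1 on human umbilical vein endothelium 24 hours after chemical dosing; gain or loss of signal was fitted relative to DMSO, with sulforhodamine B staining of parallel cultures flagging overt cytotoxicity.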

[11] = read-out: Interferon-gamma inducible Protein 10 (IP10), CXCL10 (gene 3627); experiment: BSK_BE3C_IP10: BioMAP Diversity Plus: BE3C Assay for Interferon-gamma inducible Protein 10 (IP10) Biomarker Activity (AID 2283034); settings: primary human bronchial epithelial cells; actives raise or lower the signal
Outline: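 Chemical is dosed onto human lung bronchial epithelial primary cells, cultures are incubated 24 h, and IP-10 is then quantified by ELISA. Gain or loss of signal is fitted in both directions relative to DMSO.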

[12] = read-out: Monokine induced gamma interferon (MIG), CXCL9 (gene 4283); experiment: BSK_BE3C_MIG: BioMAP Diversity Plus: BE3C Assay for Monokine induced gamma interferon (MIG) Biomarker Activity (AID 2283035); settings: primary human bronchial epithelial cells; actives raise or lower the signal
Outline: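 MIG level was determined by ELISA after 24 h chemical treatment of primary human bronchial epithelial cells. Values were fitted bidirectionally with DMSO as the negative control and activity baseline.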

[13] = read-out: Transforming growth factor beta 1 (TGFb1), TGFB1 (gene 7040); experiment: BSK_BE3C_TGFb1: BioMAP Diversity Plus: BE3C Assay for Transforming growth factor beta 1 (TGFb1) Biomarker Activity (AID 2283036); settings: primary human bronchial epithelial cells; actives raise or lower the signal
Outline: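 Primary human lung bronchial epithelial cells; compound exposure 24 h; TGF-b1 by ELISA; bidirectional fit, DMSO baseline. Parallel SRB total-protein staining for cytotoxicity.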

[14] = read-out: Plasminogen activator inhibitor-1 (PAI1), SERPINE1 (gene 5054); experiment: BSK_BE3C_PAI1: BioMAP Diversity Plus: BE3C Assay for Plasminogen activator inhibitor-1 (PAI1) Biomarker Activity (AID 2283037); settings: primary human bronchial epithelial cells; actives raise or lower the signal
Outline: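 Primary human lung bronchial epithelial cells; chemical dosing; 24 h; PAI-1 measured by ELISA; bidirectional fit referenced to DMSO as negative control.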

[15] = read-out: urokinase plasminogen activator (uPA), PLAU (gene 5328); experiment: BSK_BE3C_uPA: BioMAP Diversity Plus: BE3C Assay for urokinase plasminogen activator (uPA) Biomarker Activity (AID 2283038); settings: primary human bronchial epithelial cells; actives raise or lower the signal
Outline: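 Bronchial epithelial cells (human, primary); chemical 24 h; uPA by ELISA; bidirectional fit vs DMSO. SRB (0.1%, after 10% TCA fixation, 560 nm) in parallel cultures for cytotoxicity.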

[16] = read-out: Urokinase-type plasminogen activator receptor (uPAR), PLAUR (gene 5329); experiment: BSK_BE3C_uPAR: BioMAP Diversity Plus: BE3C Assay for Urokinase-type plasminogen activator receptor (uPAR) Biomarker Activity (AID 2283039); settings: primary human bronchial epithelial cells; actives raise or lower the signal
Outline: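 Human bronchial epithelial primary cells; chemical exposure 24 h; uPAR by ELISA; bidirectional fit vs DMSO control.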

[17] = read-out: Interleukin-6 (IL6), IL6 (gene 3569); experiment: BSK_CASM3C_IL6: BioMAP Diversity Plus: CASM3C Assay for Interleukin-6 (IL6) Biomarker Activity for (AID 2283040); settings: primary human coronary artery smooth muscle cells; actives raise or lower the signal
[18] = read-out: Tissue plasminogen activator (tPA), PLAT (gene 5327); experiment: BSK_BE3C_tPA: BioMAP Diversity Plus: BE3C Assay for Tissue plasminogen activator (tPA) Biomarker Activity (AID 2283041); settings: primary human bronchial epithelial cells; actives raise or lower the signal
Outline: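 Primary human lung bronchial epithelial cultures receive test chemical; after 24 h, tPA is quantified by ELISA, and gain or loss of signal is fitted bidirectionally relative to DMSO baseline.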

[19] = read-out: Interleukin-8 (IL8), CXCL8 (gene 3576); experiment: BSK_CASM3C_IL8: BioMAP Diversity Plus: CASM3C Assay for Interleukin-8 (IL8) Biomarker Activity (AID 2283042); settings: primary human coronary artery smooth muscle cells; actives raise or lower the signal;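 also: IL-8 protein level quantified by ELISA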
[20] = read-out: Urokinase-type plasminogen activator receptor (uPAR), PLAUR (gene 5329); experiment: BSK_4H_uPAR: BioMAP Diversity Plus: 4H Assay for Urokinase-type plasminogen activator receptor (uPAR) Biomarker Activity (AID 2283030); settings: primary human endothelial cells (HUVEC); actives raise or lower the signal
Outline: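 Cell-surface uPAR ELISA signal, measured 24 h after dosing human umbilical vein endothelial cells, was analyzed with bidirectional fitting relative to DMSO. Parallel SRB staining of total protein tracked overt cytotoxicity.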

Measured: AC50

O=P(OC(CCl)CCl)(OC(CCl)CCl)OC(CCl)CCl
active: [2] 7.97 µM | [3] 39 µM
not listed: [20]
inactive: all other assays above

CC(C)=CCCC(C)CCO (stereo not drawn)
not listed: [20]
inactive: all other assays above

CCCCCCCCCCCCCCCO
active: [1] 36.8 µM | [3] 37.3 µM | [4] 31.3 µM | [5] 36.1 µM | [7] 6.63 µM | [8] 36.8 µM | [10] 37.5 µM
inactive: all other assays above

CC[C@H]1CC[C@H](NCc2cc3c(cc2OC)[C@H]2C[C@H]2C(=O)N3C)[C@H](c2ccccc2)N1
not listed: [16]
inactive: all other assays above

O=C(O)c1cccc(Oc2ccccc2)c1
not listed: [16]
inactive: all other assays above

CCn1nc(Cc2ccccc2)cc1C1CCN(C[C@H]2C[C@H](N(C)[C@@H](C(=O)O)C(C)C)C[C@@H]2c2cccc(F)c2)CC1
not listed: [20]
inactive: all other assays above

COC(=O)CC(=O)OC
inactive: all assays above

CCc1cc(SCc2sc(-c3ccc(C(F)(F)F)cc3)nc2CN2CCN(c3ccc(OC)cc3)CC2)ccc1OCC(=O)O
active: [1] 5.75 µM | [2] 9.73 µM | [3] 14.5 µM | [4] 11.3 µM | [5] 11.8 µM | [6] 5.19 µM | [7] 37 µM | [20] 16 µM | [8] 4.8 µM | [9] 5.41 µM | [10] 10 µM | [11] 3.2 µM | [12] 5.52 µM | [13] 5.17 µM | [14] 3.07 µM | [15] 5.31 µM | [17] 20 µM | [18] 5.23 µM | [19] 34.1 µM

CC(C)(O)c1coc(S(=O)(=O)NC(=O)Nc2c3c(cc4c2CCC4)CCC3)c1
not listed: [16]
inactive: all other assays above

O=C(OC[C@H]1O[C@@H](OC(=O)c2cc(O)c(O)c(OC(=O)c3cc(O)c(O)c(O)c3)c2)[C@H](OC(=O)c2cc(O)c(O)c(OC(=O)c3cc(O)c(O)c(O)c3)c2)[C@@H](OC(=O)c2cc(O)c(O)c(OC(=O)c3cc(O)c(O)c(O)c3)c2)[C@@H]1OC(=O)c1cc(O)c(O)c(OC(=O)c2cc(O)c(O)c(O)c2)c1)c1cc(O)c(O)c(OC(=O)c2cc(O)c(O)c(O)c2)c1
active: [1] 9.7 µM | [2] 10.8 µM | [4] 6.1 µM | [20] 3.15 µM | [9] 8.27 µM | [10] 9.44 µM | [11] 9.85 µM | [12] 10.2 µM | [13] 9.35 µM | [15] 1.87 µM | [16] 4.13 µM | [18] 1.45 µM
inactive: [3] | [5] | [6] | [7] | [8] | [14] | [17] | [19]

O=C(O)c1cccc(N(Cc2cccnc2)c2ccc(OC(F)F)c(OC(F)F)c2)c1
active: [4] 2.44 µM | [11] 32.8 µM | [14] 31.3 µM
inactive: all other assays above

From PubChem BioAssay (EPA / NIEHS)
